ERK AVP inh = inhibitors of vasopressin-stimulated ERK signaling pathway. AID 995. 72,000 compounds, 0.99% hits. HEK293-V1b, vasopressin-stimulated pERK AlphaScreen. Potency, µM (series often up to 57.5 µM), for the others: top-dose activity, negative = inhibition, most hits filed as inhibitors; further: potency means the concentration at half of the fitted maximal effect; on the % scale 0 is the no-effect control and ±100 the full control effect; nearly all actives have a fitted effect of over 55% in size
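Overnight-seeded V1b-HEK293 cells in 1% FBS got compound, then vasopressin (25 nM final, 5 min, 37C), then lysis buffer. AlphaScreen detection of phospho-ERK; activity normalized to basal and full-stimulation controls.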
Ub-GFP proteasome = proteasome inhibitors stabilizing ubiquitin-GFP reporter; 67,000 tested, under 10 active; Potency, µM (titrated, usually from 45.9 µM), inactives show at the top dose activation (GFP accumulation), usual class: activators; Ubiquitin-GFP reporter cells, proteasome inhibition, GFP fluorescence; response scale: untreated = 0%, 10 µM MG-132 = 100%; active means well fitted activation curve with a large enough effect, not every such curve was filed as active; inconclusive means small, poorly fitted or top-dose-only effect, or another doubt; inactive means no such curve, though single readings can be large or run the other way; further: potency means the concentration at half of the fitted maximal effect
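Proteasome block read as GFP accumulation: ubiquitin(G76V)-GFP U2OS cells exposed to compound (2.9 nM–46 uM) for 4 hr at 37 C. Normalization used untreated cells as 0% and 10 uM MG-132 as 100%; concentration-response curves fitted.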
HEK293 cAMP cs = raises cAMP in parental HEK293 cells, TSHR agonist counter-screen; parental HEK293 CNG cAMP sensor, membrane potential fluorescence; Potency, µM (top dose mostly 57.1 µM), for the others: at the highest dose activation, usual class: activators; 73,000 compounds, 2.5% hits; AID 938; further: potency means the concentration at half of the fitted maximal effect; % of control where 0% means no effect; nearly all actives have a fitted effect of over 55% in size
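Parental HEK 293 cells stably expressing a modified CNG channel (no TSHR) report cAMP rise as membrane depolarization. Membrane potential dye with 100 uM RO 20-1724 was loaded for 60 min at room temperature, then compound added for 30 min; fluorescence read at 590 nm.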
TSHR ag = agonists of human thyroid stimulating hormone receptor. P16473. HEK293-CNG-TSHR cells (CNG channel as cAMP sensor), membrane potential dye, cAMP. Potency, µM (doses to about 57.1 µM), for inactives: at the highest dose activation, actives largely listed as activators. 73,000 compounds, 0.48% hits. AID 926; active means well fitted activation curve with a large enough effect in the main read-out, with a control signal flat, not every such curve was filed as active; inconclusive means small, poorly fitted or top-dose-only effect, or a change in a side signal; inactive means no such curve, though single readings can be large or run the other way; % of control where 0% means no effect;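 further: the control signal comes from parental cells without the receptor; potency means the concentration at half of the fitted maximal effect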
Target sequence (P16473 whole entry, looked up): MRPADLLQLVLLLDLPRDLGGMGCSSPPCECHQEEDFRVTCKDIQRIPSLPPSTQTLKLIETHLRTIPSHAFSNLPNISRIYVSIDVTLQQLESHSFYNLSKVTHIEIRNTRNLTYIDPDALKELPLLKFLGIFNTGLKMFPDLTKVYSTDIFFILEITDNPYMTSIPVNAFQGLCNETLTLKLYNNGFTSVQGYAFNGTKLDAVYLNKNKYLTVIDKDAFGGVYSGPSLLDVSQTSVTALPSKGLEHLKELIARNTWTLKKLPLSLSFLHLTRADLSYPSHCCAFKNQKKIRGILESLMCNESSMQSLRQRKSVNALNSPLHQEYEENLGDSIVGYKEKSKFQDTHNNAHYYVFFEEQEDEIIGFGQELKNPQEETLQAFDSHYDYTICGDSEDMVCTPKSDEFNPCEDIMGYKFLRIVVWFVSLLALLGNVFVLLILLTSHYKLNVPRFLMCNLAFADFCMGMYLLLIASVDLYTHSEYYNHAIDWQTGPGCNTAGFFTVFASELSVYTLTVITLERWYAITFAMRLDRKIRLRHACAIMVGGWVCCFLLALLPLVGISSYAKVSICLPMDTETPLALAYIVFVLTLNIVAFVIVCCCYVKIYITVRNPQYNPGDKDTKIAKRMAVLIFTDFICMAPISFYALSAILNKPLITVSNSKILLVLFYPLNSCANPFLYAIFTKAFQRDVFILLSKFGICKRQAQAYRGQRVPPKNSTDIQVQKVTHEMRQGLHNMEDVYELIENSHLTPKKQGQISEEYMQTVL
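cAMP rise detected as CNG-channel membrane depolarization by fluorescent dye (emission 590 nm), 30 min after compound, following 60 min dye loading containing 100 uM RO 20-1724 at room temperature. Cells: TSHR/CNG HEK 293, with parental CNG HEK 293 as control.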
HBB splicing = modulators of hemoglobin beta chain splicing. Potency, µM (titrated, usually from 46.1 µM), without a hit: at the highest dose activation, actives largely listed as activators. 65,000 compounds, 0.06% hits. HBB splicing reporter cell assay, activation; EGFP reporter with mutant IVS2-654 intron; response scale: normalised to 500 nM splice-correcting PNA; further: potency means the concentration at half of the fitted maximal effect; 0% is about no effect
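HeLa cells stably expressing EGFP interrupted by mutant beta-globin intron 2 (IVS2-654), 500/well in 2% FCS. Treated with compound for 2 days at 37C. Splicing correction scored as total well GFP intensity (488 nm excitation, 500-520 nm emission); 500 nM antisense PNA served as control.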
GFP derepression = derepresses silenced GFP locus in mouse C127i cells. mouse C127i GFP locus derepression, cytometry, 30 h. Potency, µM (top dose mostly 46.1 µM), without a hit: at the top dose GFP derepression (activation). 68,000 compounds, 0.09% hits. AID 597; further: % of control where 0% means no effect
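Derepression screen: silenced CMV-GFP reporter in murine C127i cells, 30 h compound incubation at 37 C, washed cells imaged by laser-scanning cytometer to enumerate GFP-expressing objects of 20 to 120 um.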
* = called active by the depositor; ? = inconclusive; nt = no result shown; ! = a repeat was not active; [ ] = dose if it differs, or a comment. Rows were chosen to be rich in hits. Some 3.8% of all compounds tested hit in one or more screens of this group. Unless noted, the call rests on the fitted dose curve; in most records, active means well fitted curve in the direction sought with a large enough effect; inconclusive means small, poorly fitted or top-dose-only effect, or another doubt; inactive means no such curve, though single readings can be large; an effect the other way counts as inactive or inconclusive.

SMILES	ERK AVP inh	Ub-GFP proteasome	HEK293 cAMP cs	TSHR ag	HBB splicing	GFP derepression
C=C(C)[C@@H]1CN[C@H](C(=O)O)[C@H]1CC(=O)O	nt	0%	?	?	1%	0%
CC(C)C[C@H]1C(=O)N2CCC[C@@H]2[C@]2(O)O[C@](NC(=O)[C@H]3C=C4c5cccc6[nH]cc(c56)C[C@H]4N(C)C3)(C(C)C)C(=O)N12	nt	-1%	-19%	-18%	nt	-2%[9.22 µM]
Nc1c(C(=O)NCCN2CCOCC2)c2nc3ccccc3nc2n1Cc1ccco1	16µM*	nt	21%	-1%	1%[0.369 µM]	-2%
C/C=C(\C)C(=O)O[C@@H]1C(C)=C2[C@H]([C@@H]1OC(=O)CCCCCCC)[C@@](C)(OC(C)=O)C[C@@H](OC(=O)CCC)[C@@]1(O)[C@H]2OC(=O)[C@]1(C)O	20%	-2%	13%	nt	1%	-1%
Oc1c(Cl)cc(Cl)cc1Cl	18%	nt	?	?	0%	nt
CC[C@@]12CCCN3CC[C@@]4(c5ccc(OC)c(O)c5N(C(C)=O)[C@H]4CC1)[C@H]32	nt	3%	5%	4%	nt	-2%[9.22 µM]
O=C(CCCN1CCC2(CC1)C(=O)N(CCc1ccc(N=C=S)cc1)CN2c1ccccc1)c1ccc(F)cc1	nt	2%	?	?	1%	-1%
C=C1C/C(=C\C)C(=O)O[C@@H]2CCN3CC=C(COC(=O)[C@]1(C)O)[C@H]23	nt	-2%	3%	-1%	nt	-9%[9.22 µM]
CCOC(=O)c1c(C)n(COCCO)c2ccc(O)cc12	-3%	3%	-3%	-1%	-1%[1.84 µM]	?
O=C(Oc1ccccc1)N1CCC2(CC1)CN(C(c1ccccc1)c1ccccc1)C2	-11%	-12%	32µM*	?	3%	-6%[9.22 µM]
O=C(Oc1ccccc1)N1CCC2(CC1)CN(Cc1ccncc1)C2	0%	-4%	20%	6%	5%	5%[9.22 µM]
COC(=O)[C@@H]1C[C@H]1[C@@H](NP(=O)(c1ccccc1)c1ccccc1)c1ccccc1	-11%	nt	13µM*	?	-1%	nt
CN(c1ccccc1)S(=O)(=O)c1cccc(C(=O)N2CCN(c3ccccn3)CC2)c1	25µM*	-1%	16µM*	?	0%[57.5 µM]	2%
O=C(O)c1cc[c]([Hg][S]c2ncnc3nc[nH]c23)cc1	4%[11.5 µM]	2%[9.17 µM]	22%[11.4 µM]	-9%[11.4 µM]	?	-1%[9.22 µM]
CCC(=O)O[C@H]1CC[C@H]2[C@@H]3CCC4=CC(=O)CC[C@]4(C)[C@H]3CC[C@]12C	-2%[25.7 µM]	4%[20.5 µM]	16µM*	?	1%[20.6 µM]	12%[20.6 µM]
CSc1nc2ccccc2n1C(=O)Oc1ccccc1	?	nt	25µM*	?	1%[0.369 µM]	2%
O=C(c1ccco1)N1CCN(Cc2ccccc2C(F)(F)F)CC1	-17%	-3%[9.17 µM]	4µM*	?	-1%[0.0738 µM]	-4%
CCCCn1c(N)c(C(=O)NCCN2CCOCC2)c2nc3ccccc3nc21	-15%	1%	11%	nt	-3%[57.5 µM]	-5%
O=S(=O)(NCCO)c1cc[c]([Sb](=[O])([OH])[OH])cc1	1%[11.5 µM]	-5%[9.17 µM]	-7%[11.4 µM]	5%[11.4 µM]	7%[9.22 µM]	3%[9.22 µM]
C=CCOC(=O)COc1cc(C)cc2oc(=O)c3c(c12)CCC3	14%	-6%	5µM*	?	8%	8%
CCN1C[C@@]2(COC)[C@H](O)C[C@H](OC)[C@@]34[C@@H]5C[C@@]6(O)[C@H](OC(=O)c7ccccc7)[C@H]5[C@@](OC(C)=O)([C@H]([C@@H](OC)[C@H]23)[C@H]14)[C@H](O)[C@@H]6OC	nt	4%	4%	1%	nt	-3%[9.22 µM]
CC12CCC(=O)C=C1CCC1C2CCC2(C)C(O)CCC12 (configuration not stated)	-25%	15%	5%	13%	-1%[9.22 µM]	0%
COC(=O)[C@H]1C[C@@H]1[C@H](NP(=O)(c1ccccc1)c1ccccc1)c1ccccc1	9%	nt	0.5µM*	?	1%	nt
